Holding throughout (test): NCI-60 one-dose screen, 48 h (100 = growth as untreated, 0 = no growth, -100 = all killed)
Details in all cases: 10 µM unless noted

In test [1] the test system is NCI-H23 lung.
The test system of test [2] is NCI-H226 lung.
Test [3] concerns NCI-H322M lung.
In test [4] the test system is HOP-62 NSCLC.
The test system of test [5] is NCI-H460 lung.
Test [6] relates to NCI-H522 lung.
For test [7], the system named is A549/ATCC NSCLC.
Test [8] deals with 786-0 renal.
Test [9] relates to COLO 205 colon.

About 83,000 compounds went through this panel and 20% of them were active in at least one assay; those are over-represented in the sample as a whole.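 Treatment: one concentration, 48 hours, 96-well format. Scoring: percent growth, with anything below 10 considered active.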 Values without a mark were called inactive. Activity calls are given as the source filed them.

The text below walks through data of PubChem BioAssay (NCI).

For `O=C1/C(=C/c2cc(F)cc(F)c2)Cc2cc(F)cc(F)c21`, the growth is 101% in test [1]; 91.4% in test [2]; 75.9% in [3]; 95.1% in test [4]; 103% in test [5]; 83.3% in test [6]. The growth is 102% in [7], 99.8% in test [8] and 107% in [9].

On to `COc1cc(C2CC(c3ccc(C)cc3)=NN2C=O)ccc1Oc1ccnc2cc(Cl)ccc12` (stereo not given), for which the growth in test [1] was 58.6%; in [2], 49.1%; in test [3], 91.1%; in test [4], 3.38% (active); in test [5] it was 62.7%; in test [6] it was 28.3%. In addition, the growth in [7] is 67.8%; in test [8], 18%; in test [9], 108%.

Take `O=C(O/C(=C/c1ccccc1)C(F)(F)F)c1ccccc1`: the growth in test [1] is 109%; in test [2], 102%; in test [3], 125%; in test [4] it was 105%; in test [5] it was 117%; in test [6], 105%. The growth in test [7] was 101%; in test [8], 107%; in test [9], 99.3%.

In the case of `CCNC(=O)c1ccc2c(c1)nc(-c1ccc(Cl)cc1)n2-c1cc(C(C)(C)C)[nH]n1`, the growth in test [1] is 60%; in test [2], 46.9%; in test [3], 70.9%; in [4], 47.3%; in test [5], 36.7%; in [6] it was 32.3%. The growth was 48.6% in test [7], 27.7% in test [8] and 51.8% in [9].

Regarding `COc1cccc(NC(=O)OC(C)C)c1`, the growth is 98.7% in test [1]; 107% in test [2]; 99% in [3]; 103% in test [4]; 105% in test [5]; 90.9% in [6]. The values for the growth in test [7], in test [8] and in [9] were 94.7%, 104% and 103%, respectively.

As to `CCCCc1nc(Cl)c(C2CC(c3ccc(S(N)(=O)=O)cc3)=NN2c2ccc(C#N)cc2)[nH]1` (stereo not given), the growth is 98.5% in test [1]; 79.6% in [2]; 81.3% in test [3]; 90.5% in test [4]; 95.5% in [5]; 68% in test [6]. Further, the growth in [7] is 94.6%; in test [8], 84.6%; in test [9], 87.8%.

For the compound `CCCCCCCCCCCCC1CCC(=O)O1` (stereo not given), the growth was 101% in [1]; 100% in [2]; 74.6% in test [3]; 91.8% in [4]; 107% in test [5]; 86.9% in test [6]. The growth in test [7] is 87.4%; in test [8] it was 85.9%; in test [9], 97.9%.

Turning to `O=C(CCl)Nc1ccc2c(c1)C(=O)c1ccccc1C2=O`, the growth in test [1] is -21.2% (active); in [2], -22.6% (active); in [3], 83.5%; in [4] it was 19.9%; in [5], 3.8% (active); in test [6] it was -68.2% (active). The growth in test [7] was 75.7%; in test [8], -72.3% (active); in test [9], -50.7% (active).

As to `CC(=O)Nc1ccc(/C=N/N2CCCCCC2)cc1`, the growth was 103% in [1]; 92% in test [2]; 101% in test [3]; 95.2% in test [4]; 106% in test [5]; 103% in test [6]. For the same compound, the figures for the growth in test [7], in test [8] and in [9] were 94.3%, 90.9% and 110%, respectively.

Consider `Cc1ccccc1C1CC(=O)c2ccccc2C1C` (stereo not given), for which the growth in test [1] was 100%; in [2], 103%; in test [3], 114%; in test [4] it was 104%; in test [5] it was 108%; in [6], 97.1%. Moreover, the results for the growth in test [7], in test [8] and in [9] were 89.9%, 102% and 104%, respectively.

On to `O=C(N/N=C\c1cc(Br)ccc1O)c1ccncc1`, for which the growth was 43.5% in [1]; 39.9% in test [2]; 41% in test [3]; 15% in [4]; 6.66% (active) in [5]; -27.2% (active) in test [6]. Also, the growth in [7] is 55.6%; in [8], 18.4%; in [9] it was 7.89% (active).

Regarding `CC(C)(CCc1ccccn1)C(=O)CCCc1ccccn1`, the growth was 106% in test [1]; 104% in test [2]; 116% in [3]; 105% in test [4]; 106% in test [5]; 108% in [6]. Besides, the growth in test [7] is 99%; in test [8] it was 99.9%; in test [9] it was 96.4%.

`C[N+](C)(C)CC(=O)N/N=C\c1ccco1`: the growth is 99.6% in [1]; 103% in test [2]; 105% in test [3]; 86.5% in test [4]; 108% in [5]; 85.7% in test [6]. Further, the growth in [7] is 98.1%; in [8], 102%; in [9], 107%.

As for `COc1ccc2c(c1)sc1nc(-c3ccccc3)c(-c3cccc4ccccc34)n12`, the growth was 39.3% in [1]; 68.2% in [2]; 57.9% in test [3]; 64.4% in test [4]; 8.82% (active) in test [5]; -11% (active) in test [6]. For the same compound, the growth in test [7] was 24.2%; in test [8], 51.7%; in [9], 6.28% (active).

Take `CCCCCCCC/C=C\CCCCCCCC(=O)OCCCCCC`: the growth in [1] is 98.4%; in test [2], 94.7%; in [3], 111%; in [4], 121%; in test [5] it was 111%; in test [6] it was 104%. For the same compound, the growth in test [7] is 90.6%; in [8] it was 105%; in test [9] it was 124%.
